# Reference: PubChem BioAssay (NCATS)
# Values joined by “and” are separate entries in the source; they are usually repeats but may differ in a detail not shown here. Equal values may be shown once. Records with an inconclusive call do not appear. Active and inactive are the calls of the source. Unless noted, calls follow the shape of the dose curve; as a rule, active = well fitted curve in the direction sought with a large enough effect; inconclusive = small, poorly fitted or top-dose-only effect, or another doubt; inactive = no such curve, though single readings can be large; an effect the other way counts as inactive or inconclusive.
# Legend:
# [1] = qHTS profiling of the MIPE4 collection as inhibitors of Plasmodium falciparum (3D7) proliferation (AID 743344; call rule not given here;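 also: scaled between DMSO vehicle wells and 0.29 µM artemisinin as full inhibition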); conditions: P. falciparum 3D7 in erythrocytes, SYBR Green DNA fluorescence, 72 h; at 28.5 µM unless noted
# Outline: (§1)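 Parasite DNA was quantified by SYBR Green I fluorescence (ex 485, em 535 nm) after overnight lysis in saponin/Triton buffer at room temperature. Cultures at 0.3% parasitemia and 2.5% hematocrit were first exposed to compound for 72 h at 37 C; signals were normalised to artemisinin (0.29 uM) and vehicle wells.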
# [2] = qHTS profiling of the MIPE4 collection as inhibitors of Plasmodium falciparum (DD2) proliferation (AID 743345; call rule not given here); conditions: P. falciparum Dd2 in erythrocytes, SYBR Green DNA, 72 h; at 28.5 µM unless noted
# Outline: as §1
# [3] = qHTS profiling of the MIPE4 collection as inhibitors of Plasmodium falciparum (HB3) proliferation (AID 743347; call rule not given here;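 also: plate controls were DMSO vehicle wells for no effect and artemisinin wells for full effect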); conditions: P. falciparum HB3 in erythrocytes, SYBR Green DNA, 72 h; at 28.5 µM unless noted
# Outline: as §1
# [4] = High-throughput drug toxicity screening in the BPDCN cell line Gen2.2 (AID 1224824; call rule not given here;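 also: cells exposed to compounds for 48 h before reading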); conditions: Gen2.2 BPDCN cells; at 45.8 µM (top of the series) unless noted
# Outline: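 Readout is ATP luminescence from Gen2.2 cells after two days of drug exposure in serum-containing medium at 37 °C. Values express percent activity, with vehicle defining full signal and 9.2 uM bortezomib defining zero.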
# [5] = High-throughput drug toxicity screening in the BPDCN cell line Cal-1 (AID 1224825; call rule not given here); conditions: Cal-1 BPDCN cell viability, qHTS; at 45.8 µM (top of the series) unless noted
# Outline: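 CellTiter-Glo luminescence after 48 h compound exposure; percent activity scaled with DMSO as 100% and bortezomib (9.2 uM final) as 0%. Cal-1 cells seeded at 500/well in RPMI, 10% FBS, no phenol red.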
# [6] = qHTS assay for measurement of the activity of small molecule inhibitors on Zika virus induced Caspase-3 activity in human iPSC derived neural progenitor cells (hNPCs) (AID 1224857); also: % of control where 0% means no effect; nearly all actives have a fitted effect of over 65% in size
# Outline: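 Human iPSC-derived neural progenitor cells pretreated 1 hr with compounds, then infected with Zika virus (2 FFU/cell) for 6 hours at 37 C. Caspase-3/7 measured by Caspase-Glo luminescence; % inhibition calculated from induction scaled to uninfected (0%) and infected (100%) wells.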
# [7] = qHTS assay for measurement of the activity of small molecule inhibitors on Zika virus induced Caspase-3 activity in human astrocytoma cells (AID 1224859);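 also: plate controls were ZIKV-infected untreated cells for no effect and uninfected cells for full effect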
# Outline: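 SNB-19 astrocytoma cells, 250/well, pretreated 1 h with compounds, then Zika virus at 2 FFU/cell for 6 h at 37 C; Caspase-Glo 3/7 luminescence after 30 min; percent inhibition normalised to uninfected and infected controls.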
# [8] = qHTS Screen of the MIPE 4.0 Collection Against Ewings Sarcoma (RDES) (AID 1259252); also: nearly all actives have a fitted effect of over 35% in size; also: potency is read from the fitted curve at half-maximal effect
# Outline: (§2)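 Dose series incubated 48 h with cells in RPMI plus 5% FBS, glutamine and penicillin/streptomycin; cell viability then quantified via CellTiter-Glo.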
# [9] = qHTS Screen of the MIPE 4.0 Collection Against Ewings Sarcoma (TC71) (AID 1259253); also: nearly all actives have a fitted effect of over 40% in size; also: potency is read from the fitted curve at half-maximal effect
# Outline: as §2
# [10] = qHTS Screen of the MIPE 4.0 Collection Against Ewings Sarcoma (EW8) (AID 1259255); also: nearly all actives have a fitted effect of over 35% in size; also: potency is read from the fitted curve at half-maximal effect;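 as to viability: 100% = DMSO-treated cells and 0% = medium-only wells without cells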
# Outline: as §2
# [11] = qHTS Screen of the MIPE 4.0 Collection Against Ewings Sarcoma (TC32) (AID 1259256); also: nearly all actives have a fitted effect of over 45% in size; also: potency is read from the fitted curve at half-maximal effect
# Outline: as §2
# [12] = P-glycoprotein substrates identified in KB-8-5-11 adenocarcinoma cell line, qHTS therapeutic library screen (AID 1346987); also: nearly all actives have a fitted effect of over 65% in size; also: potency is read from the fitted curve at half-maximal effect
# Outline: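 In this qHTS, P-gp-rich KB-8-5-11 cells received library compounds across a concentration range. Viability was quantified by luminescence after 72 h at 37 degree C.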
# [13] = qHTS profiling of the MIPE4 collection as inhibitors of Plasmodium falciparum (DD2) proliferation (Rep 2) (AID 743346; call rule not given here); conditions: P. falciparum Dd2 in erythrocytes, SYBR Green DNA, 72 h; at 28.5 µM unless noted
# Outline: as §1
# [14] = P-glycoprotein substrates identified in KB-3-1 adenocarcinoma cell line, qHTS therapeutic library screen (AID 1346986); also: nearly all actives have a fitted effect of over 60% in size
# Outline: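 Viability by CellTiter-Glo after 72 h compound exposure at 37 degree C, 5% CO2. Cytotoxic call: curve class -1.1 to -2.4, maximum response >50%, AC50 < 10 uM, compared across KB-3-1 and P-gp-overexpressing KB-8-5-11.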
SMILES,"parasite growth, % of DMSO control [1] [%]","parasite growth remaining, % of DMSO control (lower = more inhibition) [2] [%]","growth, % of control [3] [%]","cell viability, % of control (lower = more cytotoxic) [4] [%]",viability (% of control) [5] [%],Potency [6],Potency [7],Potency [8],Potency [9],Potency [10],Potency [11],Potency [12],"parasite growth, % of control (lower = inhibition) [13] [%]",Potency [14]
CN(C)CC(=O)N1CCC(c2ccc(NC(=O)c3ncc(C#N)[nH]3)c(C3=CCCCC3)c2)CC1,12.3,16.6,9.47,168,28.6,inactive,inactive,13200 nM (active),16600 nM (active),18700 nM (active),20900 nM (active),inactive,,
Cn1cnc(=N)c2[nH]cnc21,5.58,,3.51,128,8.73,inactive,inactive,296 nM (active),235 nM (active),209 nM (active),132 nM (active),10.5 µM (active),,
C[C@@H](NCc1cc2ccccc2[nH]1)c1cccc2ccccc12,41.8,83.3,36.4,171,108,inactive,inactive,inactive,inactive,inactive,inactive,inactive,71.9,
COc1cc(OC)cc(-c2ccc3ncc4ccc(=O)n(-c5ccc(N6CCNCC6)c(C(F)(F)F)c5)c4c3c2)c1,5.19,5.58,9.36,13.6,5.34,inactive,inactive,2960 nM (active),2640 nM (active),4180 nM (active),3320 nM (active),7.43 µM (active),,
CCS(=O)(=O)Nc1ccc2[nH]c(O)c(C(=Nc3ccc(CN4CCCCC4)cc3)c3ccccc3)c2c1,6.54,7.14,4.28,2.51,7.15,inactive,inactive,662 nM (active),132 nM (active),83.3 nM (active),83.3 nM (active),inactive,13.8,
CC(C)C[C@H](NC(=O)[C@@H](NC(=O)c1cccc(-c2ccccc2)n1)[C@@H](C)O)B(O)O,4.97,8.79,3.76,3.77,4.67,inactive,inactive,59 nM (active),74.3 nM (active),37.2 nM (active),66.2 nM (active),833 nM (active) and 820 nM (active),,
C=CC(=O)Nc1cc(NC(=O)c2ccc(C)c(NC(=O)c3ccno3)c2)cc(C(F)(F)F)c1,34,52.8,22.8,4.74,3.59,inactive,inactive,23500 nM (active),20900 nM (active),20900 nM (active),23500 nM (active),inactive,57.2,
CC[C@H](CC[C@@H](C)[C@H]1CC[C@H]2[C@@H]3CC=C4C[C@@H](O)CC[C@]4(C)[C@@H]3CC[C@]12C)C(C)C,,,100,114,107,inactive,inactive,inactive,inactive,inactive,inactive,inactive,,
COc1ccc(C=Cc2cc(OC)c(OC)c(OC)c2)cc1NC(=O)[C@H](N)CO,75.4,75.1,85.5,6.82,7.97,inactive,inactive,2.3 nM (active),3.3 nM (active),4.2 nM (active),inactive,0.0059 µM (active),,
O=c1[nH]c(=O)n([C@H]2C[C@@H](O)[C@@H](CO)O2)cc1F,183,79.8,138,74.8,19.4,inactive,inactive,59 nM (active),93.5 nM (active),59 nM (active),59 nM (active),1.66 µM (active),58.8,
OC[C@H]1OC(O)C[C@@H](O)[C@H]1O (stereo partly drawn),96.9,,86.6,118,115,inactive,inactive,inactive,inactive,inactive,inactive,inactive,,
CC(C)NC[C@@H](C(=O)N1CCN(c2ncnc3c2[C@H](C)C[C@H]3O)CC1)c1ccc(Cl)cc1,5.13,64.9,2.94,1.71,1.88,inactive,inactive,4690 nM (active),11800 nM (active),1660 nM (active),2640 nM (active),inactive,5.81,
CC(O)(C#Cc1ccc2c(c1)N(c1nc(N)ncc1Cl)CC2)c1nccs1 (stereo not drawn),11.7,33.4,5.79,279,37.2,inactive,inactive,16600 nM (active),20900 nM (active),20900 nM (active),20900 nM (active),,22.8,
CC(C(C)N1CC(=O)NC(=O)C1)N1CC(=O)NC(=O)C1 (stereo not drawn),88.4,80.3,98.2,158,27.4,inactive,inactive,743 nM (active),,743 nM (active),inactive,inactive,105,
CN(C)c1ccc(C(=O)NCCCCCCC(=O)NO)cc1,5.09,7.09,2.69,15.8,4.88,inactive,inactive,662 nM (active),,526 nM (active),296 nM (active),3.72 µM (active),8.85,
Cc1ccc(O)c(C(CCN(C(C)C)C(C)C)c2ccccc2)c1 (stereo not drawn),11.8,,19.1,239,103,inactive,inactive,inactive,,inactive,inactive,inactive,10.4,inactive
